Screening data from PubChem BioAssay.
Pin1 inh – blocks the human prolyl isomerase Pin1 | Q13526 | Pin1 FP peptide displacement, HiFluor488, 10 min | Potency, µM (series often up to 115 µM), inactives show at the top dose activity, negative = inhibition, actives largely listed as inhibitors | actives 0.009% (n = 390,000); active = well fitted inhibition curve with a large enough effect in the polarisation, with a control signal flat, not every such curve was filed as active; inconclusive = small, poorly fitted or top-dose-only effect, or effect the other way, or a change in a side signal; inactive = no such curve, though single readings can be large or run the other way; the % refers to the polarisation; note: potency is the fitted concentration of half-maximal effect
Target sequence (Q13526 whole entry, looked up): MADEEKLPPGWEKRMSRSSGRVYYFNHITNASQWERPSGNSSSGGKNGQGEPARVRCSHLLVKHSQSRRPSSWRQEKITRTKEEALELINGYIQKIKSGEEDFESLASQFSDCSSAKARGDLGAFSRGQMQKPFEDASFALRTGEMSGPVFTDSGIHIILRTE
Tb PGK inh – blocks T. brucei phosphoglycerate kinase; PGK/GAPDH coupled, Kinase-Glo luminescence, 60 min; Potency, µM (top dose mostly 57.5 µM), inactives show at the highest dose activity change, negative = inhibition, usual class: inhibitors; actives 0.043% (n = 380,000); AID 602233; active = well fitted inhibition curve with a large enough effect; inconclusive = small, poorly fitted or top-dose-only effect; inactive = no such curve, though single readings can be large or run the other way; note: potency is the fitted concentration of half-maximal effect; nearly all actives have a fitted effect of over 60% in size
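Recombinant glycosomal PGK reaction used 1,3-bisphosphoglycerate generated in-well by GAPDH (100nM final) in 100mM TEA pH 7.6, 5mM MgCl2, 0.01% Tween-20. After 60 minutes at room temperature, ATP was read by Kinase-Glo Plus luminescence end-point.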
PI4K2A inh – PI4K2A (human) kinase inhibition | Q9BTU6 | purified PI4K2A, ADP-Glo luminescence, 1 h; hits give low values | activity change, negative = inhibition, % at 76.9 µM | AID 1346378 | actives 0.13% (n = 420,000); in the data active = activity change below about -50%; inconclusive = mostly about -30% to -49%;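 note: -100% = wells without enzyme as full effect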
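ADP-Glo luminescence measured ADP generated by PI4K2A enzyme (4 ug/mL before mixing) with 1.2 mM PI substrate (pre-mix) and 300 microM ATP (pre-mix). Tris pH7.5 buffer with MgCl2, Triton X-100; 1 h reaction at ambient temperature.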
PI5P4Ka inh – blocks human PI5P4K alpha kinase activity | PI5P4Kalpha enzyme, ADP-Glo luminescence, 60 min; hits give low values | actives 1.2% (n = 330,000) | P48426 | max response, % | AID 652105; active = max response of -50% or lower; inconclusive = between -30% and -50%; inactive = -30% or higher; note: value at the top dose of about 77 µM
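Reactions run in 0.038 M HEPES pH 7.4, 0.28 mM EGTA, 0.1% CHAPS and 5% DMSO, with PI5P4Kalpha, substrate, compound and 5 microM ATP final, one hour at room temperature. Readout is ADP-Glo luminescence.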
Starred values were filed as active, the others as inactive; i = inactive; ? = inconclusive; nt = not tested or not shown; ! = not active in a repeat. Many of the other results were omitted from the sample, so hits are more common in it than they were. Unless noted, % is set by controls: 0 for no effect and ±100 for the full control effect.

SMILES	Pin1 inh	Tb PGK inh	PI4K2A inh	PI5P4Ka inh
Cc1ccc(NS(=O)(=O)c2ccc3c(c2)CCC(=O)N3)cc1Cl	-2%	nt	nt	nt
S=c1[nH]c2cc(Cl)c3cccnc3c2o1	8%	-4%	-7	-53*
CC(/C=C1\SC(=S)N(CCC(=O)Nc2cccc(C(=O)O)c2)C1=O)=C\c1ccccc1	-29%	-16%	-3	-77*
CCN1/C(=C/C(C)=C/c2sc3ccccc3[n+]2CC)Sc2ccccc21	149%	?	-51*!	-50*!
CCCN1C(=O)c2ccccc2NC1c1ccc(O)c(OCC)c1 (centres undefined)	0%	nt	-3	4
O=C(O/N=C1/CCCc2occc21)c1ccc(F)cc1	-3%	-14%	-28	-58*
CCOC(=O)C1CCCN(C(=O)CSc2ccc(Br)cc2)C1 (centres undefined)	0%	i	-2	-54*
N#Cc1ccccc1CN1C(=O)S/C(=C/c2cccn2-c2ccc(C(=O)O)cc2)C1=O	-1%	-12%	6	-18
O=C(O)c1ccc(-n2cccc2/C=C2/SC(=O)N(CC(=O)N3CCCC3)C2=O)cc1	?	?	-12	-59*
O=C(NC(NC(=S)Nc1ccccc1C(=O)O)C(Cl)(Cl)Cl)c1ccccc1 (centres undefined)	-18%	-2%	-3	-58*
O=C(N/N=C/c1ccc(Sc2ccccn2)o1)c1cc2ccccc2cc1O	?	-5%	-25	-67*
Cc1ccnc(NC(=O)c2ccc(OCC3CCCO3)cc2)c1 (centres undefined)	-10%	?	-63*	?
CN(C(=O)CSc1n[nH]c(=O)[nH]c1=O)c1ccccc1	?	3%	0	-9
COc1ccc2ccccc2c1/C=N/NC(=O)c1sc(N)c(C#N)c1C	?	-2%	-1	-76*
Cc1ccnc(NS(=O)(=O)c2ccc(NC(=O)Cc3ccc(F)cc3)cc2)n1	5%	-2%	-1	0
N#CC1=C2Sc3ccccc3N2CCCC1=O	0%	5%	0	nt
O=C1/C(=C\c2cc(Cl)c(O)c(Cl)c2)SC(=S)N1Cc1ccccc1	?	-14%	3	-102*
COc1ccccc1Nc1n[nH]c(=S)s1	-2%	-1%	-1	-78*
O=C(c1ccccc1)N1CCN(c2nc(-c3ccc(Br)cc3)cs2)CC1	13%	nt	nt	nt
CCN(CC)CCCNC(=O)c1oc(=O)c2ccccc2c1-c1ccc(C)cc1	nt	nt	3	nt
O=S(=O)(c1ccc(C(F)(F)F)cc1)N1CCN(S(=O)(=O)c2ccc3c(c2)OCCO3)CC1	-4%	nt	nt	nt
CN1CCN(C2=C(Cl)C(=O)c3ccccc3C2=O)CC1	67µM*	?	-55*	-4
O=C(Nc1cccc(S(=O)(=O)NC2=NCCCCC2)c1)c1cc(-c2ccncc2)nc2ccccc12	1%	-5%	-5	0
Brc1ccc(Cn2nnc(-c3ccc(N4CCOCC4)cc3)n2)cc1	nt	nt	-5	nt
COc1cc(/C=C/c2[nH]c(=O)[nH]c(=O)c2[N+](=O)[O-])cc(OC)c1O	-2%	-7%	-19	-88*
SMILES	Pin1 inh	Tb PGK inh	PI4K2A inh	PI5P4Ka inh
CNC(=S)N/N=C(\C)c1ccc2c(c1)OCCO2	-6%	4%	-5	-76*
C/C(=N\NC(=O)c1cc2ccccc2cc1O)c1cc2ccccc2o1	25%	-2%	-6	-91*
Nc1nc(N)c(N=Nc2ccc(Cl)cc2)c(=O)[nH]1	8%	-2%	-8	-77*
C/C=C/C=C/C(=O)N1CC2(CC(c3cccc(NC(=O)CCCCC)c3)=NO2)C[C@H]1C(N)=O (some centres undefined)	5%	2%	-14	-76*
CCC(=O)NC(c1ccc(C)s1)c1cc(Cl)c2cccnc2c1O (centres undefined)	4%	nt	nt	nt
CC1=C(C(=O)N2CCOCC2)CC(CC(=O)NCc2cccc3ccccc23)C(=O)N1Cc1ccc(C(C)(C)C)cc1 (centres undefined)	nt	nt	-3	14
COc1ccc2nc(NC(=O)c3ccoc3C)sc2c1	-4%	?	-85*	nt
COc1cccc(C2c3c(ncn(-c4ccc5c(c4)OCO5)c3=N)Oc3ccc4ccccc4c32)c1 (centres undefined)	17%	nt	nt	nt
O=C(Cc1ccc(S(=O)(=O)N2CCOCC2)s1)NCC1CCCCC1	16%	-16%	-3	?
